The panel holds about 79,000 compounds, 15% with a hit somewhere; the sample as a whole holds those more often. Values without a mark were called inactive. The source made the active and inactive calls. Rule as the data show it: active = growth inhibition above about 70%; inactive = the rest.

The record followed here is PubChem BioAssay (NCI).

A short description of assay [1]: NCI Yeast Anticancer Drug Screen. Data for the rad50 strain (AID 155).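 Also: 0% = growth of vehicle-only cultures of the same strain.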 The conditions noted are these: S. cerevisiae rad50 strain growth inhibition, stronger effect = higher value. In outline:
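Cells are treated with compound, grown, and their growth is then scored against vehicle-only cultures of the same repair-deficient yeast strain.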

Assay [2] in a line: NCI Yeast Anticancer Drug Screen. Data for the mec2-1 strain (AID 157). The following applies: S. cerevisiae mec2-1 strain, stronger effect = higher value. The method, boiled down: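 mec2-1 yeast strain, carrying an alteration in DNA damage repair or cell cycle control, was exposed to compounds; growth inhibition was measured relative to vehicle-treated controls.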
A short description of assay [3]: NCI Yeast Anticancer Drug Screen. Data for the sgs1 mgt1 strain (AID 161).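 Also: 0% = growth of cultures given vehicle only.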 The conditions noted are these: S. cerevisiae sgs1 mgt1 strain, stronger effect = higher value. In outline: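 Compounds are added to genetically altered yeast, and growth is compared with cultures given vehicle alone to give percent inhibition.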
A short description of assay [4]: NCI Yeast Anticancer Drug Screen. Data for the cln2 rad14 strain (AID 165).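 Also: 0% = growth equal to vehicle treated cultures.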 The conditions noted are these: S. cerevisiae cln2 rad14 strain, stronger effect = higher value. The method, boiled down:
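Yeast carrying cln2 and rad14 alterations (cell cycle control and DNA damage repair) were exposed to compounds. Growth inhibition was measured against vehicle-treated controls.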

Assay [5] is described as follows: NCI Yeast Anticancer Drug Screen. Data for the bub3 strain (AID 167). The following applies: S. cerevisiae bub3 mutant strain, stronger effect = higher value. The method, boiled down:
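Part of a panel of yeast mutants defective in DNA damage repair or cell cycle regulation. Each strain is grown with compound, and inhibition is calculated relative to solvent-treated cultures.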

Assay [6] can be described thus: NCI Yeast Anticancer Drug Screen. Data for the mlh1 rad18 strain (AID 175). The conditions noted are these: S. cerevisiae mlh1 rad18 strain growth inhibition, stronger effect = higher value. The method, boiled down: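 Growth inhibition of the yeast strain was measured after compound exposure and expressed relative to vehicle-treated controls. The strain carries defined defects in DNA damage repair.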

[7] abbreviates: at 5.0 µM (retest, dose inferred, filed as 0.5).
Setting [8] is: at 50.0 µM (retest, dose inferred, filed as 5.0).

For the compound `O=C(O)C1C2c3cccc4cccc(c34)C12` (configuration not stated), the growth inhibition is -139% in assay [1] (setting [7]); 88% (active) in assay [1] (setting [8]); 44.8% in assay [1] (at 50.0 µM); -50% in assay [2] (setting [7]); 72% (active) in assay [2] (setting [8]); 87.6% (active) in assay [2] (at 50.0 µM). The growth inhibition is -56% in assay [3] (setting [7]); 74% (active) in assay [3] (setting [8]); 40.4% in assay [3] (at 50.0 µM); -41% in assay [4] (setting [7]); 78% (active) in assay [4] (setting [8]); 85.3% (active) in assay [4] (at 50.0 µM). The growth inhibition in assay [5] (setting [7]) is -59%; in assay [5] (setting [8]), 86% (active); in assay [5] (at 50.0 µM), 93.2% (active); in assay [6] (setting [7]), -112%; in assay [6] (setting [8]) it was 81% (active); in assay [6] (at 50.0 µM), 83.8% (active).
With `CC(C)NCC(O)c1ccccc1Cl` (configuration not stated), the growth inhibition in assay [1] (setting [7]) was 3%; in assay [1] (setting [8]), 2%; in assay [1] (at 50.0 µM) it was 5.4%; in assay [2] (setting [7]), 2%; in assay [2] (setting [8]), -2%; in assay [2] (at 50.0 µM), -11.3%. Moreover, the growth inhibition in assay [3] (setting [7]) was 0%; in assay [3] (setting [8]) it was 3%; in assay [3] (at 50.0 µM) it was -3.35%; in assay [4] (setting [7]) it was 0%; in assay [4] (setting [8]) it was -2%; in assay [4] (at 50.0 µM), 32.9%. Besides, the growth inhibition in assay [5] (setting [7]) was -2%; in assay [5] (setting [8]), -4%; in assay [5] (at 50.0 µM), -6.2%; in assay [6] (setting [7]), 8%; in assay [6] (setting [8]) it was 3%; in assay [6] (at 50.0 µM), 14.1%.
In the case of `N#CC(Nc1c(N)nc(-c2ccccc2)nc1N)c1ccc(N(CCCl)CCCl)cc1` (configuration not stated), the growth inhibition in assay [1] (setting [7]) was 4%; in assay [1] (setting [8]) it was 45%; in assay [1] (at 50.0 µM), 57.5%; in assay [2] (setting [7]), -18%; in assay [2] (setting [8]), 26%; in assay [2] (at 50.0 µM) it was 66%. Also, the growth inhibition in assay [3] (setting [7]) is 2%; in assay [3] (setting [8]), 43%; in assay [3] (at 50.0 µM) it was 59.8%; in assay [4] (setting [7]), -10%; in assay [4] (setting [8]), 9%; in assay [4] (at 50.0 µM), 53.1%. The growth inhibition in assay [5] (setting [7]) is -4%; in assay [5] (setting [8]), -4%; in assay [5] (at 50.0 µM), 0.75%; in assay [6] (setting [7]), 27%; in assay [6] (setting [8]), 90% (active); in assay [6] (at 50.0 µM), 55.6%.
Take `CC(C)C1(NC(=O)C2C=C3c4cccc5[nH]cc(c45)CC3N(C)C2)OC2(O)C3CCCN3C(=O)C(Cc3ccccc3)N2C1=O` (configuration not stated) (tested in a mixture with another compound): the growth inhibition was 22% in assay [1] (setting [7]); 97% (active) in assay [1] (setting [8]); 98.2% (active) in assay [1] (at 50.0 µM); 4% in assay [2] (setting [7]); 99% (active) in assay [2] (setting [8]); 98.6% (active) in assay [2] (at 50.0 µM). Besides, the growth inhibition in assay [3] (setting [7]) was 4%; in assay [3] (setting [8]), 96% (active); in assay [3] (at 50.0 µM), 98.7% (active); in assay [4] (setting [7]), 6%; in assay [4] (setting [8]) it was 98% (active); in assay [4] (at 50.0 µM) it was 96.8% (active). Also, the growth inhibition in assay [5] (setting [7]) was 7%; in assay [5] (setting [8]), 98% (active); in assay [5] (at 50.0 µM), 97.5% (active); in assay [6] (setting [7]), 6%; in assay [6] (setting [8]) it was 98% (active); in assay [6] (at 50.0 µM), 96.8% (active).
`S=P(Nc1ccccc1)(Nc1ccccc1)Nc1ccccc1`: the growth inhibition is 21% in assay [1] (setting [7]); 94% (active) in assay [1] (setting [8]); 96.8% (active) in assay [1] (at 50.0 µM); 18% in assay [2] (setting [7]); 94% (active) in assay [2] (setting [8]); 98% (active) in assay [2] (at 50.0 µM). For the same compound, the growth inhibition in assay [3] (setting [7]) is 12%; in assay [3] (setting [8]), 95% (active); in assay [3] (at 50.0 µM), 96.8% (active); in assay [4] (setting [7]), 7%; in assay [4] (setting [8]) it was 94% (active); in assay [4] (at 50.0 µM), 97.7% (active). The growth inhibition in assay [5] (setting [7]) is 19%; in assay [5] (setting [8]), 92% (active); in assay [5] (at 50.0 µM) it was 98.2% (active); in assay [6] (setting [7]), 23%; in assay [6] (setting [8]), 94% (active); in assay [6] (at 50.0 µM), 96.8% (active).
Consider `CC(=O)OC1C(O)C(C)OC(OC2C(OC(=O)C3CCC4C(C3)OC3(CC(OC(=O)/C=C/c5ccccc5)C(C)CO3)C43CO3)OC(C)C(O)C2OC(C)=O)C1O` (configuration not stated), for which the growth inhibition in assay [1] (setting [7]) is -20%; in assay [1] (setting [8]), 96% (active); in assay [1] (at 50.0 µM), 91% (active); in assay [2] (setting [7]), 10%; in assay [2] (setting [8]), 98% (active); in assay [2] (at 50.0 µM), 92.7% (active). In addition, the growth inhibition in assay [3] (setting [7]) is -5%; in assay [3] (setting [8]), 95% (active); in assay [3] (at 50.0 µM), 93% (active); in assay [4] (setting [7]) it was 24%; in assay [4] (setting [8]), 96% (active); in assay [4] (at 50.0 µM), 90.1% (active). Also, the growth inhibition in assay [5] (setting [7]) is 6%; in assay [5] (setting [8]), 98% (active); in assay [5] (at 50.0 µM) it was 92.2% (active); in assay [6] (setting [7]), -1%; in assay [6] (setting [8]), 97% (active); in assay [6] (at 50.0 µM), 91.6% (active).
Take `O=[N+]([O-])c1ccccc1`: the growth inhibition in assay [1] (setting [7]) is 11%; in assay [1] (setting [8]) it was 75% (active); in assay [1] (at 50.0 µM), 79.2% (active); in assay [2] (setting [7]), 3%; in assay [2] (setting [8]) it was 10%; in assay [2] (at 50.0 µM) it was -0.5%. Further, the growth inhibition in assay [3] (setting [7]) was 3%; in assay [3] (setting [8]), 17%; in assay [3] (at 50.0 µM), 27.1%; in assay [4] (setting [7]), 4%; in assay [4] (setting [8]), 4%; in assay [4] (at 50.0 µM), 35.5%. The growth inhibition in assay [5] (setting [7]) is 2%; in assay [5] (setting [8]) it was 12%; in assay [5] (at 50.0 µM), 13.3%; in assay [6] (setting [7]), 6%; in assay [6] (setting [8]) it was 19%; in assay [6] (at 50.0 µM), 39.2%.
In the case of `O=C1c2ccccc2[Se](=O)N1c1ccccc1` (configuration not stated), the growth inhibition in assay [1] (setting [7]) was 50%; in assay [1] (setting [8]) it was 96% (active); in assay [1] (at 50.0 µM) it was 93.1% (active); in assay [2] (setting [7]) it was 61%; in assay [2] (setting [8]) it was 99% (active); in assay [2] (at 50.0 µM), 93.9% (active). The growth inhibition in assay [3] (setting [7]) is 23%; in assay [3] (setting [8]), 96% (active); in assay [3] (at 50.0 µM) it was 93% (active); in assay [4] (setting [7]) it was 45%; in assay [4] (setting [8]), 98% (active); in assay [4] (at 50.0 µM) it was 91.7% (active). Further, the growth inhibition in assay [5] (setting [7]) is 72% (active); in assay [5] (setting [8]), 99% (active); in assay [5] (at 50.0 µM) it was 90.8% (active); in assay [6] (setting [7]) it was 83% (active); in assay [6] (setting [8]) it was 98% (active); in assay [6] (at 50.0 µM) it was 90.8% (active).
In the case of `O=P(c1ccccc1)(c1ccccc1)c1ccccc1.O=P(c1ccccc1)(c1ccccc1)c1ccccc1.S=C=[N][Sn]([N]=C=S)([N]=C=S)[c]1ccccc1`, the growth inhibition is 58% in assay [1] (setting [7]); 98% (active) in assay [1] (setting [8]); 99.5% (active) in assay [1] (at 50.0 µM); 21% in assay [2] (setting [7]); 99% (active) in assay [2] (setting [8]); 99.5% (active) in assay [2] (at 50.0 µM). Moreover, the growth inhibition is 62% in assay [3] (setting [7]); 99% (active) in assay [3] (setting [8]); 99% (active) in assay [3] (at 50.0 µM); -2% in assay [4] (setting [7]); 98% (active) in assay [4] (setting [8]); 97.8% (active) in assay [4] (at 50.0 µM). Further, the growth inhibition in assay [5] (setting [7]) is -2%; in assay [5] (setting [8]), 99% (active); in assay [5] (at 50.0 µM), 99.2% (active); in assay [6] (setting [7]) it was 72% (active); in assay [6] (setting [8]), 99% (active); in assay [6] (at 50.0 µM), 97.7% (active).
